Screening data as filed in PubChem BioAssay.
Hits are enriched below; roughly 3.1% of the tested compounds scored in any of these assays.
p53null 32C tox – kills p53 null cells at the permissive temperature; H1299-neo p53 null cells, ATP luminescence, 24 h, 32C; Potency, µM (top dose mostly 46.1 µM), usual class: cytotoxic; 55,000 compounds, 0.62% hits; also: nearly all actives have a fitted effect of over 55% in size
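ATP-content luminescence in p53-null H1299-neo cells after 24 h compound exposure (up to 46 uM) at 32C permissive temperature; 0% and 100% killing set by DMSO and 100 uM tamoxifen; Hill-equation AC50.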
OvCa metastasis – blocks SKOV3ip1 adhesion and invasion in omental model; SKOV3ip1-GFP adhesion/invasion on 3D omental model, fluorescence; Potency, µM (highest dose often 45.8 µM), actives largely listed as inhibitors; 46,000 compounds, 0.1% hits; AID 1963576; also: nearly all actives have a fitted effect of over 65% in size
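Adhesion/invasion was scored as fixed GFP-labeled SKOV3ip1 cell counts (488/509 nm), normalized to DMSO and tomatine controls. Cancer cells in serum-free medium, with four compound doses (0.36-46 umol/L), sat 2 hr at RT then 16 hr at 37 C on a 48 hr fibroblast/mesothelial/ECM culture.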
S16 F2sN tox – cytotoxicity in S16 Pmp22-F2sN Schwann cells. Potency, µM (highest dose often 57.5 µM), usual class: cytotoxic. 43,000 compounds, 0.48% hits. S16 Pmp22-F2sN Schwann cells viability, CellTiter-Glo, 24 h; also: nearly all actives have a fitted effect of over 65% in size
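S16 Schwann cells carrying the Pmp22-F2sN reporter, seeded in 1536-well format, were exposed to library compounds for 24 h at 37C. Viability was read as CellTiter-Glo luminescence after 15 min at room temperature.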
mTORC1 inh – mTORC1 pathway inhibition measured by phospho-rpS6; Tsc2-/- p53-/- MEF, phospho-rpS6 immunofluorescence/PI, 24 h; Potency, µM (series often up to 38.3 µM), most hits filed as inhibitors; 44,000 compounds, 0.78% hits; AID 493208; also: nearly all actives have a fitted effect of over 50% in size
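Tsc2-/-, p53-/- mouse embryonic fibroblasts (empty-vector line) exposed to compound 24 hrs at 37 C, fixed, immunostained for phospho-rpS6 and counterstained with propidium iodide. Acumen laser scanning gives % positive cells from Alexa 488/PI ratio, thresholded using 7.5 nM rapamycin; PI count gives viability.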
p53null 39C tox – kills p53 null cells at the nonpermissive temperature. H1299 p53-null (neo) cells, 39C, ATPlite viability, 24 h. 55,000 compounds, 0.97% hits. AID 904. Potency, µM (highest dose often 46.1 µM), usual class: cytotoxic; also: nearly all actives have a fitted effect of over 50% in size
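Cells seeded at 600/well, 37C overnight. Compound added (up to 46 uM), plates shifted to 39C for 24 hr. ATPlite added, luminescence read after 20 min at room temperature.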
PMP22 txn – PMP22 gene transcription modulation | 43,000 compounds, 2% hits | S16 Pmp22-F2sN Schwann cells, FLuc/NLuc coincidence luminescence, 24 h | Potency, µM (top dose mostly 57.5 µM), usual class: inhibitors; active = clear falling dose curves in both reporters; inconclusive = both reporters move, but less clearly or upward; inactive = either reporter flat; the % is the NLuc reporter signal
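Transcriptional readout in edited S16(c9) cells: two luciferases reported from the Pmp22 locus, measured in turn after 24 h compound incubation.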
NLuc saturating – inhibits NanoLuc at saturating substrate, PMP22 counter-screen | 690 compounds, 4% hits | Secreted NLuc enzyme (filtered S16 cell medium), Nano-Glo luminescence | Potency, µM (doses to about 57.5 µM), hits mostly inhibitors | shares compounds with PMP22 txn | AID 1508638
NLuc Km counter – NanoLuc inhibition at Km substrate, PMP22 artifact check | 690 compounds, 5% hits | secreted NLuc enzyme, coelenterazine luminescence, Km conditions | Potency, µM (top dose mostly 57.5 µM), most hits filed as inhibitors | shares compounds with PMP22 txn
FLuc counter – firefly luciferase enzyme inhibition artifact for PMP22 screen | shares compounds with PMP22 txn | purified P. pyralis FLuc, luminescence, 10 min | Potency, µM (titrated, usually from 57.5 µM), usual class: inhibitors | 690 tested, under 10 active | AID 1508640
Target sequence (P08659 whole entry, looked up): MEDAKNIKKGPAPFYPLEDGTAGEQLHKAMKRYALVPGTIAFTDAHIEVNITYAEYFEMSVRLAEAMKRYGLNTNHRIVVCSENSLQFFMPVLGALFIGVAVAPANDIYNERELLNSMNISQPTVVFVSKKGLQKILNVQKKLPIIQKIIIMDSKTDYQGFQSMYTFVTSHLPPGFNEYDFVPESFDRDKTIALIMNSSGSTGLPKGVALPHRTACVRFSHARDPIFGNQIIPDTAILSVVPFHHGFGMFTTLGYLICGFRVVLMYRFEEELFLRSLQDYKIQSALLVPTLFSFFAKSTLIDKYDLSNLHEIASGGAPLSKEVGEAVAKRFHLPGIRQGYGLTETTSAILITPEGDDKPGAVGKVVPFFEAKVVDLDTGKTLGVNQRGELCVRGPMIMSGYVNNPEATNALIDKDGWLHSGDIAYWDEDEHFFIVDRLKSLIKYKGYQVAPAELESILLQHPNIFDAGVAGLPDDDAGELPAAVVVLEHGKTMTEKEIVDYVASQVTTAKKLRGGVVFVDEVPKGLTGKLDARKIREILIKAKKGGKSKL
S16 viab conf – confirmation of cytotoxicity in S16 Pmp22-F2sN Schwann cells (luciferase reporters placed in the Pmp22 gene). shares compounds with PMP22 txn. S16 Schwann cells viability, CellTiter-Glo ATP luminescence, 24 h. Potency, µM (series often up to 57.5 µM), most hits filed as cytotoxic. 690 compounds, 7% hits
PMP22 txn cnf – confirmation of modulators of PMP22 gene transcription in S16 cells | shares compounds with PMP22 txn | S16 Schwann cells Pmp22-F2sN, dual luciferase, 24 h | Potency, µM (highest dose often 57.5 µM), usual class: inhibitors | 690 compounds, 22% hits | AID 1508646; active = clear falling dose curves in both reporters; inconclusive = both reporters move, but less clearly or upward; inactive = either reporter flat; the % is the FLuc reporter signal
PMP22 HiBiT cnf – confirmation of modulators of rat PMP22 protein expression. shares compounds with PMP22 txn. AID 1508647. S16 Schwann cells Pmp22-HiBiT, luminescence, 48 h. Potency, µM (doses to about 27.9 µM), actives largely listed as inhibitors. 95 tested, under 10 active
Target sequence (P25094 whole entry, looked up): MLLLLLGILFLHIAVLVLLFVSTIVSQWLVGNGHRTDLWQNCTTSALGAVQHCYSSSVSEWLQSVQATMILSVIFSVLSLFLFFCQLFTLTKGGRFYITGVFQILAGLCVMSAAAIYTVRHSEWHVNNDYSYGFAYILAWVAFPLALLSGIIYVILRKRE
A number is an active result; n = inactive; u = inconclusive; x = no result given. Unless noted, calls follow the shape of the dose curve; as a rule, active = well fitted curve in the direction sought with a large enough effect; inconclusive = small, poorly fitted or top-dose-only effect, or another doubt; inactive = no such curve, though single readings can be large; an effect the other way counts as inactive or inconclusive.

SMILES	p53null 32C tox	OvCa metastasis	S16 F2sN tox	mTORC1 inh	p53null 39C tox	PMP22 txn	NLuc saturating	NLuc Km counter	FLuc counter	S16 viab conf	PMP22 txn cnf	others
C[C@@H]1CCN(C(=O)CC#N)C[C@H]1N(C)c1ncnc2[nH]ccc12	x	n	x	x	x	x	x	x	x	x	x
CN(C)CCN(Cc1ccco1)C(=O)c1cc2c(s1)-c1ccccc1OC2	n	u	u	5.21µM	u	16.8µM	n	n	n	u	u
CCCN(C(=O)Cn1nc(Cc2cccnc2)c2ccccc2c1=O)c1ccc(C(C)C)cc1	u	n	n	n	u	u	x	x	x	x	x
Nc1nc(Nc2ccc(S(N)(=O)=O)cc2)nn1C(=O)c1c(F)cccc1F	x	n	x	x	x	x	x	x	x	x	x
Cc1ccc(Cl)cc1N1CCN(C(=O)c2ccc(C)c(-n3c(C)nc4cccnc43)c2)CC1	n	n	u	n	n	19µM	22µM	19µM	n	n	u
COc1cc(NC(=O)N2CCC(CN3CCOCC3)CC2)cc(OC)c1OC	n	n	n	n	n	n	n	n	n	n	n
COc1cccc(Cn2c(CNC(=O)c3cc([N+](=O)[O-])ccc3Cl)nc3cccnc32)c1	n	n	n	n	n	13µM	n	n	n	n	n
N#CC(=C(O)c1ccc(Cl)cc1Cl)c1nc2cc(Cl)ccc2c(=O)[nH]1	x	n	x	x	x	x	x	x	x	x	x
COc1ccc(OC)c(NC(=O)c2c(NCc3sccc3C)sc3c2CCCCC3)c1	n	n	n	n	n	11.3µM	u	13.7µM	n	u	n
Cc1ccccc1-n1c(SCC(=O)c2ccccc2)nnc1-c1ccc(F)cc1	n	n	u	u	n	17.9µM	1.37µM	1.72µM	n	n	u
CCOC(=O)c1oc2c(c1C)-c1nn(Cc3ccc(Cl)cc3)cc1CC2	n	n	n	n	n	u	u	u	n	n	n
COc1ccc(N2CCN(CCCNC(=O)c3ccc4nc(Cc5ccccc5)oc4c3)CC2)cc1	n	u	u	n	n	19µM	u	u	n	u	u
O=C(Nc1ccc(Oc2ccnc3[nH]ccc23)c(F)c1)c1cccn(-c2ccc(F)cc2)c1=O	x	n	x	x	x	x	x	x	x	x	x
Cc1ccccc1Cn1nnc2c(=O)[nH]c(C3CCN(C(=O)c4ccc(F)cc4)CC3)nc21	n	n	n	n	n	10µM	u	n	n	n	n
CC(C)c1ccccc1Cc1cc(C(=O)Nc2ccc(S(=O)(=O)c3ccccc3C(C)(C)C)cc2)c(O)c(O)c1O	x	n	x	x	x	x	x	x	x	x	x
O=C1NC(=O)C(=Cc2ccc(-c3ccc(F)cc3)o2)S1	x	n	x	x	x	x	x	x	x	x	x
Cc1ccccc1NS(=O)(=O)c1ccc2c(c1)NC(=O)CCS2	n	n	n	n	n	n	x	x	x	x	x
Cc1ccc(-c2csc(-c3cc4c([nH]c3=O)CC(c3ccccc3)CC4=O)n2)cc1 (stereo unspecified)	n	n	n	u	n	6.3µM	n	n	n	u	n
CCn1c(=O)c2cc(C(=O)NC3CCC(C)CC3)sc2c2ccccc21 (stereo unspecified)	n	n	u	n	n	17µM	u	n	n	n	n
Cc1ccc(S(=O)(=O)N(CC(=O)Nc2c(C)cccc2C)c2cccc(Cl)c2)cc1	n	n	n	n	n	u	x	x	x	x	x
COc1ncc(-c2ccc3nccc(-c4ccnnc4)c3c2)cc1NS(=O)(=O)c1ccc(F)cc1F	x	n	x	x	x	x	x	x	x	x	x
N#Cc1ccc(Oc2ccc3c(c2)COB3O)cc1	x	n	x	x	x	x	x	x	x	x	x
O=C(Cn1c(=O)n(Cc2ccccc2)c(=O)c2sc3ccccc3c21)Nc1ccc(F)cc1	n	n	u	n	u	14.2µM	n	n	n	u	u
OC[C@H]1O[C@@H](O[C@H]2[C@@H](O)[C@@](O)(CO)O[C@@H]2CO)[C@H](O)[C@@H](O)[C@@H]1O	x	n	x	x	x	x	x	x	x	x	x
COc1cc(OC)c(NS(=O)(=O)c2ccc3c(c2)NC(=O)CCS3)cc1Cl	n	n	u	n	n	14.1µM	u	u	n	n	u
SMILES	p53null 32C tox	OvCa metastasis	S16 F2sN tox	mTORC1 inh	p53null 39C tox	PMP22 txn	NLuc saturating	NLuc Km counter	FLuc counter	S16 viab conf	PMP22 txn cnf	others
CCn1c(=O)cc(SCC(=O)Nc2ccc(C)c(F)c2)c2ccccc21	n	n	n	n	n	n	x	x	x	x	x
COc1ccccc1NC(=O)CSc1ncc2c(n1)-c1cc(Cl)ccc1N(C)S2(=O)=O	n	n	n	n	n	n	x	x	x	x	x
CC(C)C(=O)Nc1ccccc1OCc1cc(=O)n2ccccc2n1	n	n	n	n	n	n	x	x	x	x	x
Cc1ccc(S(=O)(=O)C(CNS(=O)(=O)c2ccc(F)c(C(F)(F)F)c2)c2ccco2)cc1 (stereo unspecified)	n	n	u	u	n	14µM	n	u	n	n	n
CCc1ccccc1NC(=O)Cn1nc(CC)n2c(cc3sccc32)c1=O	n	n	n	n	n	n	n	n	n	n	u
Cc1ccc(CNC(=O)c2ccc(Cn3c(=O)c4ccccc4n(CC(=O)Nc4c(C)cc(C)cc4C)c3=O)cc2)cc1	u	n	u	n	u	16µM	n	n	n	u	7.9µM	PMP22 HiBiT cnf=u
CC(=O)c1cccc(Nc2nc(-c3ccccc3Cl)nc3ccccc23)c1	n	n	n	n	u	10.6µM	5.44µM	0.863µM	n	n	n
